# Compound activity as filed in PubChem BioAssay.
# The list is not random: actives were taken first. Their share in the collection is about 7.4%.
# ELG1 genotoxic – inducers of genotoxicity in HEK293T ELG1-luciferase cells; HEK293T ELG1-luciferase reporter, luminescence, 16 h; Potency, µM (highest dose often 46 µM), without a hit: at the highest dose activity change, positive = activation, actives largely listed as activators; hit rate 1.3% among 330,000; AID 504466; note: % of control where 0% means no effect; nearly all actives have a fitted effect of over 60% in size
#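 16 hr compound incubation (37 °C, 5% CO2) of HEK293T cells carrying luciferase-tagged ELG1; luciferase then measured by ONE-Glo luminescence after 30 min at RT.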
# FLuc modulator – counter-screen for miR-21 project: firefly luciferase inhibitors or activators | Potency, µM (doses to about 57.5 µM), without a hit: at the top dose activity change, negative = inhibition, usual class: inhibitors | purified FLuc, Km substrates, luminescence inhibition | hit rate 6.9% among 360,000 | P08659;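 note: plate controls were vehicle for no effect and reference inhibitor for full effect; nearly all actives have a fitted effect of over 55% in size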
# Target sequence (P08659 whole entry, looked up): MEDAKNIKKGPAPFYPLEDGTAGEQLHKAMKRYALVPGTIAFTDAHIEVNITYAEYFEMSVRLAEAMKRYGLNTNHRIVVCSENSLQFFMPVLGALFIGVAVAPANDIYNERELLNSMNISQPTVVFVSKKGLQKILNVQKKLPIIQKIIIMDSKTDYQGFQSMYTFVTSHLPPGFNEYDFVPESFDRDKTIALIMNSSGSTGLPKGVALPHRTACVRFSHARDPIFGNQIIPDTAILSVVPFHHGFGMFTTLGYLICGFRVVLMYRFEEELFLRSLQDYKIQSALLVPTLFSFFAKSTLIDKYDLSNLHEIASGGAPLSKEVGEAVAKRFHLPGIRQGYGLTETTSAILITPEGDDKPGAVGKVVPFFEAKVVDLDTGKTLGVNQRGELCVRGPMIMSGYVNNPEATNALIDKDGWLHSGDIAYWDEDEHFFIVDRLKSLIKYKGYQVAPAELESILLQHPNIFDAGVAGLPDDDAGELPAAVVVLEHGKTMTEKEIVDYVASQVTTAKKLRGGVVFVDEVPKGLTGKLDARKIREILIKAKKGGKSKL
#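 Biochemical qHTS of compounds, final roughly 60 µM downward over six points, against 10 nM purified firefly luciferase using Km concentrations of substrates (10 uM D-luciferin, 10 uM ATP) in Tris acetate pH 7.5 buffer; luminescence output.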
# p53 reactivation – restores transcriptional activity of mutant p53. AID 504706. H1299 p53-A138V BP100-luciferase reporter, luminescence, 24 h. Potency, µM (titrated, usually from 92.2 µM), inactives show top-dose activity change, positive = activation, hits mostly activators. hit rate 0.063% among 320,000; note: % of control where 0% means no effect; nearly all actives have a fitted effect of over 45% in size
#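 H1299 (p53-null), stable ts p53-A138V + BP100-Luc; 1000 cells/well, Opti-MEM/10% FBS; cpd 4 pt, 1:5; 24 h, 37 deg C, 5% CO2; detection reagent 10 min RT; luminescence.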
# NPC1 prom act – activators of NPC1 promoter; Huh7 NPC1 promoter luciferase reporter, 24 h; Potency, µM (doses to about 9.22 µM), without a hit: top-dose activation, hits mostly activators; hit rate 2.4% among 320,000; note: % of control where 0% means no effect; nearly all actives have a fitted effect of over 60% in size
#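 Compounds in DMSO were transferred onto Huh7 NPC1-luciferase reporter cells pre-incubated 2 h; after 24 h at 37 °C, Amplite reagent was dispensed and luminescence recorded 10 min later.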
# Rab9 prom act – Rab9 promoter activation; Huh7 Rab9 promoter-luciferase reporter, luminescence, 24 h; hit rate 2.8% among 320,000; AID 485297; Potency, µM (doses to about 9.22 µM), for the others: at the highest dose activation, negative = inhibition, most hits filed as activators; note: % of control where 0% means no effect; nearly all actives have a fitted effect of over 60% in size
#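 Quantitative HTS format; Huh7 Rab9-luciferase reporter cells (1500/well) receive compound 2 h post-plating, incubate 24 h at 37 °C, then get luciferase reagent for 10 min before luminescence reading.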
# SMN2 splice up – SMN2 splice variant enhancement; HEK293 SMN2-luciferase splicing reporter, luminescence, 30-36 h; Potency, µM (top dose mostly 46.1 µM), for inactives: top-dose activity change, positive = activation, usual class: activators; hit rate 2.8% among 210,000; AID 1458; note: % of control where 0% means no effect; nearly all actives have a fitted effect of over 55% in size
#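 HEK293 cells carry an SMN2 […]–luciferase reporter in which exon 7 inclusion puts luciferase in frame. Cells were plated 10-12 h before compound addition, then incubated 30-36 h at 37C. ONE-Glo luminescence was read; sodium butyrate at 4.5 mM final served as control.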
# The depositor's hits bear a star; ? = inconclusive; · = no result shown; [ ] = dose if it differs, or a comment. Calls come from the whole dose curve; as a rule, active = well fitted curve in the direction sought with a large enough effect; inconclusive = small, poorly fitted or top-dose-only effect, or another doubt; inactive = no such curve, though single readings can be large; an effect the other way counts as inactive or inconclusive. Potency is the fitted concentration of half-maximal effect.
SMILES,ELG1 genotoxic,FLuc modulator,p53 reactivation,NPC1 prom act,Rab9 prom act,SMN2 splice up
CN(C)CCCN1CCC2(CCC(C(C)(C)C)CC2)CC1,·,·,·,·,·,-12%[9.22 µM]
Cc1ccccc1-c1noc(-c2ccc(O)cc2)n1,?,4.8µM*,?,?,29%,?
COc1ccc(/C=N/Nc2ncnc3scc(-c4ccccc4)c23)cc1OC,-9%,?,-2%,-2%,7%,2%
CN(C)S(=O)(=O)c1ccc(-c2cn3ccccc3n2)cc1,5.8µM*,5.4µM*,16%,?,2.5µM*,?
O=c1c2ccccc2oc2nc(-c3ccco3)n(-c3ccccc3)c(=O)c12,9%,3%,?,?,?,13µM*
Cc1cccc(C(=O)NCCc2nc3ccccc3n2Cc2ccc(Cl)cc2)c1,·,-13%,·,·,·,-4%
COc1ccccc1C(=O)NNC(=O)c1ccccc1,8.2µM*,9.5µM*,·,2.5µM*,?,·
Cc1cn2c(=O)cc(COC(=O)c3ccc(NC(=O)c4ccc(C(C)(C)C)cc4)cc3)nc2s1,·,-18%,·,·,·,·
COc1cc(-c2nc(-c3ccc4c(c3)-c3ccccc3S4(=O)=O)c(-c3ccccc3)[nH]2)cc(OC)c1OC,-9%,4.8µM*,1%,0%,5%,29%
Cc1ccc(NC(=O)CSCC(=O)NNC(=O)c2nn(C)c(=O)c3ccccc23)cc1,0%,?,-9%,-5%,-9%,·
CCOc1ccc2oc(C(=O)Nc3cc(C)ccn3)c(C)c2c1,?,0.34µM*,23%,0.63µM*,0.5µM*,·
Cc1cc2c(c(=O)n1Cc1ccccc1)C1O[C@](c3ccsc3)(Cc3cc(C#N)ccc31)O2,·,3%[11.5 µM],·,2%[1.84 µM],0%[1.84 µM],·
COc1ccc(/C=N/NC(=O)c2cc3c(ccc4ccccc43)o2)cc1OC,-4%,11µM*,-8%,-3%,-3%,·
O=C(Nc1nccs1)c1ccc(-c2ccccc2[N+](=O)[O-])o1,?,4.3µM*,15%,2.8µM*,2µM*,·
CCc1ccc2nc(N(CCN(CC)CC)C(=O)c3cccs3)sc2c1,·,-3%,·,·,·,·
Cc1cc(C(=O)CN2C(=O)NC(CC(C)C)C2=O)c(C)n1-c1ccccc1F (centres undefined),?,13µM*,18%,2.2µM*,1.1µM*,25%
O=C(N/N=C/C=C\c1ccco1)c1ccccn1,?,?,24%,?,9%,·
N#Cc1ccccc1NC(=O)COC(=O)c1cccs1,1%,·,-5%,·,·,·
Cc1nc(-c2cccc(F)c2)sc1CCNC(=O)c1c(F)cccc1Cl,·,-15%,·,·,·,·
COc1ccc(/C=C/C(=O)c2oc3ccc(F)cc3c2C)cc1,3%,9.5µM*,4%,11%,1%,-36%
Cc1cc(C(=O)N/N=C/c2cccnc2)c(C)o1,0%,?,6%,-1%,15%,-6%
NC(=O)c1cc(-c2csc(-c3cccnc3)n2)ccc1O,4%,?,13%,24%,4%,·
Cc1cc(NC(=O)CCS(=O)(=O)c2cc(Br)cc3c2N(C(=O)C2CC2)CC3)ccc1Br,·,-11%,·,·,·,-5%
O=C(c1cccs1)N(C(=O)c1cccs1)c1ccc(Br)cn1,2.1µM*,?,?,?,1.6µM*,?
COc1ccc(O)c(/C=N/NC(=S)Nc2cccc(S(=O)(=O)N(C)C)c2)c1,11%,11µM*,?,-12%,-24%,-59%
SMILES,ELG1 genotoxic,FLuc modulator,p53 reactivation,NPC1 prom act,Rab9 prom act,SMN2 splice up
CCc1cc(=O)oc2cc(C)c3c(-c4ccc(F)cc4)coc3c12,·,-17%,·,·,·,-5%
O=C(CN1CCN(S(=O)(=O)c2ccc(Cl)s2)CC1)N1CCOCC1,-3%,5%,-2%,0%,-2%,·
Cc1cc(C)nc(NC(=O)CSc2nc3ccccc3s2)n1,5.8µM*,12µM*,?,?,3.2µM*,6%
CC(=O)NCCc1cc2ccc(C)c(C)c2[nH]c1=O,17%,3%,4%,-2%,-6%,?
CCOc1ccc(NC(=O)CN2CCc3cc4c(cc3C2)OCCCO4)cc1OCC,2%,0%,5%,-6%,-9%,·
Cc1cc2ncc(-c3ccc(Cl)cc3)c(N)n2n1,15µM*,9.5µM*,3%,?,4µM*,13µM*
CCOC(=O)c1ccc(NC(=O)Nc2ccc3snnc3c2)cc1,·,-4%,·,·,·,3%
Cc1ccc(-c2nc(CSCC(=O)NCC3CCCO3)c(C)o2)cc1 (centres undefined),0%,?,2%,7%,3%,·
CC1=NN(C(N)=S)C(=O)C1N=Nc1ccc(Cl)cc1Cl (centres undefined),?,24µM*,18%,3.2µM*,4.5µM*,·
CC1CCN(C(=O)COC(=O)c2cccc(S(=O)(=O)N(C)c3ccccc3)c2)CC1,-1%,11µM*,12%,-1%,4%,·
O=C(NN=C1c2ccccc2-c2ccccc21)c1ccccn1,3%,5.4µM*,14%,21%,15%,-19%
O=C(Nc1cccc(F)c1)NC1CCCCC1,?,24µM*,?,?,?,18µM*
CN(C)Cc1cc(C(C)(C)C)ccc1-c1ccc(C(C)(C)C)cc1CN(C)C,·,·,·,·,·,-4%[9.22 µM]
COc1ccccc1Nc1ncccc1C(=O)O,0%,-19%,2%,-5%,5%,-8%
CC1=NN(c2ccccc2)C(=O)/C1=C/c1cccc(C)c1,7%,24µM*,-5%,-4%,1%,·
